MITF primary: inhibitors of human MITF; O75030; AlphaScreen MITF homodimerization, bead proximity signal; inhibition, % at 2.6 µM; actives 0.91% (n = 650,000); AID 1259374; in the data active = inhibition above about 50%
GPR151 activ: activates the human receptor GPR151; PathHunter beta-arrestin GPR151 cells, luminescence; activation, % at 11.2 µM; actives 1% (n = 650,000); AID 1508602; in the data active = activation above about 4.9%
Target sequence (Q8TDV0 whole entry, looked up): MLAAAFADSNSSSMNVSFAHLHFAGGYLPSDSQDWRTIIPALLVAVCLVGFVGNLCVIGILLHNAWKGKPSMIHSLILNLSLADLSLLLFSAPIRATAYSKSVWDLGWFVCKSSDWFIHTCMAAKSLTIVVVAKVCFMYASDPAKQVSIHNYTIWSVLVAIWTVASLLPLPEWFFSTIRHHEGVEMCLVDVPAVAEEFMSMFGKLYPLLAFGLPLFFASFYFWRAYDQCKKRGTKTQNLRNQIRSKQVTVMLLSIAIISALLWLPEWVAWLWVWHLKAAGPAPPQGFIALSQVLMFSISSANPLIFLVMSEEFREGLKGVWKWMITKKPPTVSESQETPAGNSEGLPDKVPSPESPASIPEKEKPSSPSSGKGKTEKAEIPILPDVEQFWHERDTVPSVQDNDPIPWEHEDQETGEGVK
TEAD-YAP inh: TEAD-YAP interaction inhibition; actives 1.4% (n = 640,000); inhibition, % at 9.12 µM; HEK-TIYL cells, TEAD-Gal4/YAP UAS-luciferase luminescence; in the data active = inhibition above about 32%
FBW7 activator: human FBW7 E3 ligase activation, primary screen. AlphaScreen FBW7–phospho-cyclin E peptide binding, activator screen. Q969H0. normalized activity (activation), % at 26.1 µM. actives 0.13% (n = 650,000). AID 1259310; in the data active = normalized activity above about 1.9%;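 note: purified mutant Fbw7 with reduced substrate affinity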
GPR151 confirm: human GPR151 activation, confirmation screen | GPR151 PathHunter beta-arrestin cells, luminescence, 90 min; % of EA-reagent control over plate median | 6,700 tested, under 10 active | shares compounds with GPR151 activ | activation, % at 11.2 µM;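 active = mean percent activation across replicates above the confirmation screen cutoff of 4.91%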
GPR119 ag: counter-screen for GPR151 activators: effect on human GPR119; GPR119 PathHunter beta-arrestin cells, luminescence, 90 min; 0 = compound-well median, 100 = enzyme-acceptor control; activation, % at 11.2 µM; shares compounds with GPR151 activ; AID 1508611; actives 0.3% (n = 6,700);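 active = mean percent activation in the counterscreen above 29.09%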;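 note: counterscreen on off-target GPR119 to flag nonselective hits from the GPR151 activator screen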
Large screens that a line does not name were inactive (follow-up assays come after a bar, where shown). Most compounds without a hit are left out; they make up all but 3.5% or so of the library.

CC1CCN(C(=O)Nc2ccc(F)cc2)CC1	GPR151 activ 7.2 | GPR151 confirm inactive | GPR119 ag inactive
Cc1ccc(CNC(=O)CSCc2ccc(F)cc2)cc1	none
O=C1c2ccccc2C(=O)N1n1cnc2sc3c(c2c1=O)CCCC3	none
Clc1cccc(N2CCN(c3ncnc4c3nc3n4CCCCC3)CC2)c1	GPR151 activ 12, TEAD-YAP inh 41 | GPR151 confirm inactive | GPR119 ag inactive
Cc1cccc(-c2cc(C(=O)N3CCN(c4ccc([N+](=O)[O-])cc4)CC3)c3ccccc3n2)c1	none
O=C(CCCCCn1c(=S)[nH]c2cc3c(cc2c1=O)OCO3)NCc1ccccc1	none
Cc1cccc(NC(=O)c2nc[nH]c2C(=O)Nc2cccc(C)c2)c1	GPR151 activ 6.6 | GPR151 confirm inactive | GPR119 ag inactive
O=c1c2ccccc2c(C=Nc2ccccc2)c(O)n1Cc1ccc2c(c1)OCO2	none
CCN(CC)CCNc1c2c(nc3ncnn13)CCCC2	none
COc1ccccc1COCC(O)CNCCc1ccc(C(F)(F)F)cc1 (centres undefined)	none
CC1CCCN(C2=NC(=O)/C(=C/c3ccc(F)cc3)S2)C1 (centres undefined)	none
CCc1nnc2n1N(C(C)=O)C(c1ccc(Cl)c(Cl)c1)=C(C(C)=O)S2	GPR151 activ 7.1 | GPR151 confirm inactive | GPR119 ag inactive
COc1cc(Nc2ccc(N3CCC(C(=O)NCc4ccccc4)CC3)nn2)cc(OC)c1OC	none
OC1CCC(Nc2nc(NCCOc3ccccc3)c3ncn(Cc4ccc(C(F)(F)F)cc4)c3n2)CC1 (centres undefined)	none
c1ccc(CN2CCC(Nc3cc(-c4csc5ccccc45)ncn3)CC2)cc1	none
COc1cccc(NS(=O)(=O)c2ccc(Oc3ccccc3OC)cc2)c1	none
CC(NCC(C)(C)CN(C)C)C(=O)Nc1ccccc1 (centres undefined)	GPR151 activ 7.0 | GPR151 confirm inactive | GPR119 ag inactive
COc1cc2nc(Oc3ccccc3)nc(Nc3ccc(NC(C)=O)cc3)c2cc1OC	GPR151 activ 7.4 | GPR151 confirm inactive | GPR119 ag inactive
NC(=O)c1ccc(NC(=O)COC(=O)c2cc3c(s2)CCC3)cc1	none
C/C(=C/C(=O)c1ccc(Cl)cc1)Nc1cccc(O)c1	GPR151 activ 5.8 | GPR151 confirm inactive | GPR119 ag inactive
O=C(Cc1ccccc1)Nc1cccc(-c2nnc(-c3cccc(NC(=O)Cc4ccccc4)c3)o2)c1	none
O=S(=O)(NCc1ccc2c(c1)OCO2)c1ccc(Cl)cc1C(F)(F)F	none
O=C(O)CCCCCn1c(SCC(=O)c2ccccc2)nc2ccsc2c1=O	GPR151 activ 6.5 | GPR151 confirm inactive | GPR119 ag inactive
COc1ccc(C)cc1S(=O)(=O)N1CCC(C(=O)Nc2cccc(C(C)=O)c2)CC1	GPR151 activ 6.1 | GPR151 confirm inactive | GPR119 ag inactive
C#CCN1C(=O)S/C(=C/c2ccc(C(=O)OC)cc2)C1=O	GPR151 activ 5.9 | GPR151 confirm inactive | GPR119 ag inactive
CC(=O)c1ccc(NC(=O)NS(=O)(=O)c2ccc(C)cc2)cc1	GPR151 activ 5.4 | GPR151 confirm inactive | GPR119 ag inactive
COc1ccc(CN2CCN(Cc3ccc(OC)c(OC)c3)CC2)cc1OC	none
COc1ccc(C2CC(c3cc(Cl)ccc3O)=NN2)cc1 (centres undefined)	none
COc1cccc(NC(=O)CSc2nnc(-c3cccnc3)n2-c2ccccc2C)c1	none
Cc1ccc(C2C(C#N)=C(N)N(N(C)C)C3=C2C(=O)CCC3)cc1 (centres undefined)	none
Cc1ccc2c(c1)cc(CN(CCc1ccccc1)C(=O)N1CCOCC1)c1nnnn12	GPR151 activ 5.2 | GPR151 confirm inactive | GPR119 ag inactive
O=C1CCCN1CCn1cnc2c(NC3CC3)nc(Nc3ccncc3)nc21	GPR151 activ 12 | GPR151 confirm inactive | GPR119 ag inactive
CCN1CCN(C(=O)C2CCN(Cc3cc(Br)c(O)c(OC)c3)CC2)CC1	none
O=C(c1ccc2c(c1)C(=O)N(c1c[nH]c(=O)[nH]c1=O)C2=O)c1ccc2c(c1)C(=O)N(c1c[nH]c(=O)[nH]c1=O)C2=O	none
COc1cc(C(=O)Nc2nnc(Cc3ccc(Cl)cc3)s2)c([N+](=O)[O-])cc1OC	GPR151 activ 6.1 | GPR151 confirm inactive | GPR119 ag inactive
CCn1c(O)c(C=NC2CCCC2)c(=O)[nH]c1=S	GPR151 activ 5.2 | GPR151 confirm inactive | GPR119 ag inactive
CCSc1nnc(NC(=O)Cn2cnc3ccccc3c2=O)s1	none
CN(Cc1ccccc1)S(=O)(=O)c1ccc(NC(=O)/C=C/c2ccc(F)cc2)cc1	none
COc1cc2c(cc1OC)C(COc1ccc(F)cc1)NCC2 (centres undefined)	GPR151 activ 7.1 | GPR151 confirm inactive | GPR119 ag inactive
COc1ccc(C2C=C(c3ccc(Br)cc3)Nc3nc4ccccc4n32)cc1 (centres undefined)	none
Cc1cccc(C(=O)Nc2ncc(S(=O)(=O)c3ccc([N+](=O)[O-])cc3)s2)c1	GPR151 activ 4.9 | GPR151 confirm inactive | GPR119 ag inactive
C=C(C)c1nc2ccc(-c3ccc4nc(C(=C)C)oc(=O)c4c3)cc2c(=O)o1	none
CC(=O)c1cccc(NC(=O)N2CCCC2C(=O)Nc2cccc(C)c2)c1 (centres undefined)	GPR151 activ 14.5 | GPR151 confirm inactive | GPR119 ag inactive
COc1ccc(-c2[nH]nc3c2C(c2cccc(Cl)c2Cl)C(C#N)=C(N)O3)cc1OC (centres undefined)	none
Cc1ccc(C(=O)c2nocc2C(=O)c2cccs2)cc1	GPR151 activ 6.1 | GPR151 confirm inactive | GPR119 ag inactive
Cc1ccc(CSc2ccc3nnc(-c4cccs4)n3n2)cc1	none
CC(C)(C)OC(=O)N1CCCC(c2nc(-c3ccncc3)no2)C1 (centres undefined)	GPR151 activ 5.5 | GPR151 confirm inactive | GPR119 ag inactive
CC(C)(C)c1ccc(OCC(N)=O)c(Br)c1	GPR151 activ 5.9 | GPR151 confirm inactive | GPR119 ag inactive
COc1cc(/C=N/NC(=O)c2cncc(Br)c2)cc(Br)c1O	none
O=C(NCc1ccccc1)c1ccc2nc(N3CCc4ccccc4C3)sc2c1	GPR151 activ 5.6 | GPR151 confirm inactive | GPR119 ag inactive
CC(C)(C)OC(=O)N1CCN(c2nccc(-c3ccc(-c4ccc(Cl)cc4)s3)n2)CC1	GPR151 activ 5.3 (no result: MITF primary, TEAD-YAP inh, FBW7 activator) | GPR151 confirm inactive | GPR119 ag inactive
CCOc1ccc(N2C(=O)c3cccnc3C2Nc2cccc(C(C)=O)c2)cc1 (centres undefined)	none
Nc1ncnc2nc(SCCO)[nH]c12	GPR151 activ 7.0 | GPR151 confirm inactive | GPR119 ag inactive
CC1=C(OC(=O)CCC(=O)OC2=C(C)C(=O)OC(c3ccccc3)C2(C)C)C(C)(C)C(c2ccccc2)OC1=O (centres undefined)	none
O=C(NCC1CCCO1)c1cc(=O)[nH]c2ccc(Br)cc12 (centres undefined)	GPR151 activ 6.7 | GPR151 confirm inactive | GPR119 ag inactive

From PubChem
